Assay outcomes: PubChem BioAssay, Broad Institute
In the library only some 3.4% were active in any assay of this set; here they are far more common.
LGR2 inh: inhibitors of bursicon-induced LGR2 CRE-luciferase signal, primary screen, cell-based, HEK293, CRE-luciferase reporter, bursicon stimulation | Drosophila bursicon receptor LGR2 (rickets) | bursicon-stimulated, 4 h | inhibition, % at 9.99 µM | 380,000 tested, 0.35% active;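 active = drop in luminescence signal, shown as inhibition above about 50% in the replicate tests, limit read from the data, passing the limit was not always enough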;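 also: agonist challenge used bursicon conditioned medium at about half maximal strength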
PAX8 reporter: inhibitors of PAX8-driven TPO luciferase reporter, primary screen, RMG-I cells, single concentration. inhibition, % at 12.6 µM. SteadyGlo, 24 h. AID 652154, 2013. 360,000 tested, 1.2% active;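 active = mean replicate inhibition at least 60% with every replicate also reaching 60%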;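 also: luciferase light reporting Pax8 driven TPO promoter activity; plate controls were median of neutral control wells for no effect and mitoxantrone controls for full effect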
PGC1a acetyl inh: inhibitors of PGC1a acetylation signal, primary screen, cell-based, U2OS, AlphaScreen, inhibitor mode | AlphaScreen anti-acetyl-lysine; with virally co-expressed GCN5 acetyltransferase | inhibition, % at 15.6 µM | AID 651687, 2012 | 350,000 tested, 0.17% active;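 active = every replicate shows inhibition of at least 40%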;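 also: 0% = neutral control wells and 100% = positive control wells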
EWS-Fli block: EWS/Fli-driven NR0B1 reporter inhibitors, primary screen, A673 cells, NR0B1 luciferase, luminescence, MLPCN library; viability-normalised; 350,000 tested, 0.67% active; inhibition, % at 12.6 µM;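 active = mean inhibition of at least 50% after viability correction, with every replicate also passing that limit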;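 also: firefly luciferase signal divided by Alamar Blue viability fluorescence both relative to DMSO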
SIRT5 block: SIRT5 desuccinylase inhibitors, primary screen, biochemical, fluorescence imaging, single point, set 5; NAD-dependent protein deacylase sirtuin-5, mitochondrial (Homo sapiens), Q9NXA8; Purified SirT5, succinyl-peptide AMC, trypsin-coupled fluorescence; inhibition, % at 15 µM; 330,000 tested, 1.1% active; AID 652115, 2013; in the data active = inhibition above about 15%
Target sequence (Q9NXA8 whole entry, looked up): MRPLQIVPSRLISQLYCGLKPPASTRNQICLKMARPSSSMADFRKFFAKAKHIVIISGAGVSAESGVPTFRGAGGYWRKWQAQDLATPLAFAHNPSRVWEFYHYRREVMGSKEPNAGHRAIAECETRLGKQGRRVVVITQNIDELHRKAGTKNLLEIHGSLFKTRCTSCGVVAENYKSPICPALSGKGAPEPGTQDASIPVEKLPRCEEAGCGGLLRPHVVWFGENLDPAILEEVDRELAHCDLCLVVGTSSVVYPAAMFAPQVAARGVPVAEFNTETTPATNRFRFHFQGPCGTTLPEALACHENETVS
rRNA inh HTS: reduced GFP signal of wild-type E. coli, primary screen, bacterial rRNA inhibitor project, GFP/RFP fluorescence, OD600, single point | GFP signal change (wild-type ribosome), % (test concentration not listed) | AID 720706, 2013 | E. coli WT GFP vs humanized-ribosome RFP mutants, 24 h; active compounds read low; DMSO median 0, no signal -100 | 350,000 tested, 1.6% active;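 active = significant combined selectivity score with lowered wild-type GFP, culture density cut under 30%, mutant RFP and density less affected; inactive = any of these conditions unmet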
An asterisk follows results filed as active; · = no result shown.

SMILES | LGR2 inh | PAX8 reporter | PGC1a acetyl inh | EWS-Fli block | SIRT5 block | rRNA inh HTS
COc1ccc(CNC(NC(=O)c2ccccc2)(C(F)(F)F)C(F)(F)F)cc1 | 5 | 14 | · | 15 | -7 | -19*
C[C@H](CO)N1C[C@H](C)[C@H](CN(C)Cc2ccc(-c3ccccc3)cc2)Oc2ccc(NC(=O)Cn3cnnn3)cc2CC1=O | -10 | 24 | 4 | 1 | 2 | 1
Clc1ccc(/C=C\c2nccc3c2[nH]c2ccccc23)cc1 | 23 | 7 | · | -10 | -6 | -25*
COc1ccc2c3c([nH]c2c1)[C@@H](CO)N(C(=O)C1CC1)CC31CN(C(=O)c2ccncc2)C1 | -16 | -1 | · | -10 | 1 | -2
COc1cccc2c1C(=O)c1c(O)c3c(c(O)c1C2=O)C[C@@](O)(C(=O)CO)C[C@@H]3OC1CC(N)C(O)C(C)O1 (stereo not given in full) | · | 81* | -7 | 10 | · | 8
O=C(C[C@@H]1CC[C@@H]2[C@H](COC[C@H](O)CN2Cc2ccc(Cl)cc2)O1)NCCc1ccccc1 | 7 | 22 | -5 | 1 | 0 | -5
C[C@@H]1CN([C@H](C)CO)S(=O)(=O)c2ccc(C#CC(C)(C)O)cc2O[C@H]1CN(C)C | -2 | · | -13 | -11 | -3 | 0
O=C(Nc1ccccc1)N1CCCCN2[C@H](CO)[C@@H](c3ccc(Br)cc3)[C@@H]2C1 | 11 | -9 | -17 | -4 | 7 | -10
C[C@H]1CN([C@@H](C)CO)C(=O)c2c(c3ccccc3n2C)-c2ccccc2CO[C@@H]1CN(C)C(=O)CCN(C)C | -19 | 8 | -26 | -8 | 0 | 2
COc1cccc(CSc2nnc(C(F)(F)F)n2Cc2ccc(F)cc2)c1 | 8 | · | · | -7 | -3 | -29
Cc1[nH]c2ccc(C(=O)N3CCN(c4ccccc4Cl)CC3)cc2c1C | 0 | 8 | -7 | · | 1 | -5
COc1ccc(CC(=O)NC(C)c2nnc(SCC(=O)c3ccc(OC)cc3)n2C)cc1 (stereo not given) | 23 | 6 | · | 3 | -2 | 7
C[C@@H]1CN([C@@H](C)CO)C(=O)c2cc(-c3ccccc3F)cnc2O[C@H]1CN(C)Cc1ccc(F)cc1 | 17 | · | -7 | 1 | 7 | -4
CCCOc1ccc(F)cc1-c1cc(C(=O)Nc2ccc(OC)nc2)[nH]n1 | · | · | -5 | · | · | ·
CN1c2ccc(C3=CCCCC3)cc2[C@H]2[C@H](CCN2C(=O)C2CC2)[C@@H]1CO | · | 100* | 38 | -3 | 20* | ·
C/C=C/c1ccc([C@@H]2[C@@H](CO)N(C(=O)C3CCC3)C23CN(S(=O)(=O)CC)C3)cc1 | 4 | -5 | -11 | 4 | 1 | -1
Cc1nc(C)c(-c2ccn(S(=O)(=O)c3ccc(Cl)cc3)n2)o1 | 2 | 9 | -4 | 19 | -3 | -19*
O=C(O)c1ccc(N=NNc2cccc([N+](=O)[O-])c2)cc1 | -47 | -87 | · | -2 | -3 | -5
C[C@@H]1CCCCO[C@@H](CN(C)Cc2ccc3c(c2)OCO3)[C@@H](C)CN([C@H](C)CO)C(=O)c2cc(NC(=O)CCCCCC(=O)Nc3ccccc3N)ccc2O1 | 9 | 24 | 5 | 10 | 1 | 1
C[C@@H]1CN([C@H](C)CO)C(=O)c2cc(NC(=O)Nc3ccc(C(F)(F)F)cc3)ccc2O[C@@H](C)CCCCO[C@H]1CN(C)S(=O)(=O)c1cccs1 | 12 | 71* | 9 | 4 | -3 | 0
Cc1sc2ncnc(N3CCC(C(=O)N(C)CC(=O)Nc4ccc(Cl)c(C(F)(F)F)c4)CC3)c2c1C | -15 | 78* | · | 28 | 2 | 1
Cc1noc(C)c1S(=O)(=O)Nc1ccc2c(c1)C(=O)N([C@H](C)CO)C[C@H](C)[C@@H](CN(C)Cc1ccc(C(F)(F)F)cc1)OCCCC[C@@H](C)O2 | 10 | 5 | 6 | · | 13 | -1
C=CCN1C(=O)[C@]2(O[C@H](CCO)[C@@H]([Si](C)(C)c3ccc(OC)cc3)[C@@H]2C)c2cc(N3CCOC3=O)ccc21 | · | 17 | -14 | -10 | 7 | ·
O=C(O)c1cc(NN=C2c3ccccc3-c3ccccc32)ccc1Cl | -3 | -2 | -2 | -5 | -14 | -48
Cn1ccc(=O)c2cc([N+](=O)[O-])ccc21 | 9 | 9 | · | -6 | 4 | -26*
SMILES | LGR2 inh | PAX8 reporter | PGC1a acetyl inh | EWS-Fli block | SIRT5 block | rRNA inh HTS
CC=Cc1ccc2n(c1=O)C[C@H]1[C@H](CO)[C@@H](C(=O)OC)N(C(C)=O)[C@@H]21 (mixture of isomers) | -15 | · | · | 4 | -3 | 3
COc1ccc(CN(C)Cc2c(O)ccc3cc(Br)ccc23)cc1OC | -9 | 6 | 30 | -2 | 1 | -23*
C[C@@H]1CCCCO[C@H](CN(C)Cc2ccc(Cl)c(Cl)c2)[C@H](C)CN([C@@H](C)CO)C(=O)c2cc(NC(=O)Nc3ccc(C(F)(F)F)cc3)ccc2O1 | -4 | 90* | 0 | -10 | 2 | -2
Cc1ccc(-c2nnc(SCC(=O)CC(=O)Nc3ccccc3)n2C)cc1 | · | -12 | 1 | · | · | ·
Cc1nc2c(C)cccc2c(SC(=N)N)c1CC=C(Cl)Cl | · | 17 | · | -4 | -2 | -21*
C[C@H]1CN(C)C(=O)c2cc(N)ccc2O[C@@H]1CN(C)C | · | · | · | · | · | -1
COc1ccc2c3c([nH]c2c1)[C@@H](CO)N(C(=O)CN1CCOCC1)CC31CN(C)C1 | · | · | · | · | · | 7
C=C1CC2C3CC[C@@]4(OCOC45COCO5)[C@@]3(C)C(O)CC2[C@@]2(C)CCC(=O)C=C12 (stereo not given in full) | 1 | 64* | 6 | · | · | ·
COc1ccc(/C=N/NC(=O)C(=O)/C=C2\NC3(CCCC3)Cc3ccccc32)cc1 | · | 25 | · | 11 | 1 | ·
CCn1cc(C(=O)OCC(=O)Nc2ccc(C(C)C)cc2)c(=O)c2ccc(C)nc21 | -10 | 8 | 11 | -8 | -7 | -23*
O=C(N/N=C/C(Cl)=C/c1ccccc1)c1ccccn1 | -34 | -185 | · | -60 | -1 | -15*
CCCCOc1ccc(C(=O)NCCN2CCC(n3c(=O)[nH]c4ccccc43)CC2)cc1 | -5 | -5 | · | 1 | -3 | -45*
CCC/C(=C1/c2ccccc2C(=O)N1c1ccccc1)c1c(C)noc1C | -9 | -7 | · | 2 | · | -25*
Cc1ccc(NC(=O)CN2C(=O)N/C(=C/c3cc(C)n(-c4cccc(C(=O)O)c4)c3C)C2=O)cc1 | 4 | 6 | 17 | 8 | 19* | 12
O=C1Nc2ccc(F)cc2C12Nc1ccccc1-c1nnc(SCc3ccccc3)nc1O2 (stereo not given) | -50 | · | 6 | 0 | 5 | -17*
C[C@@H]1CN([C@H](C)CO)C(=O)c2cc(NS(=O)(=O)c3ccc(Cl)cc3)ccc2O[C@@H]1CN(C)Cc1ccc(-c2ccccc2)cc1 | 18 | · | -2 | 10 | 30* | 0
COc1ccc(C#Cc2ccc3c(c2)[C@]2(C(=O)N3)[C@H](c3ccccc3OCCO)N3[C@H](c4ccccc4)[C@H](c4ccccc4)OC(=O)[C@H]3[C@@H]2C(=O)NC[C@H](O)c2ccccc2)cc1 | · | 89* | -8 | 3 | 10 | ·
COc1cc(OC)nc(Oc2ccccc2C(=O)Oc2ccccc2Cl)n1 | -7 | · | -13 | -1 | 8 | -23*
O=C(NCCNC(=O)Nc1ccc(Cl)cc1)Nc1ccc(Cl)cc1 | -2 | 1 | · | 7 | -1 | 3
O=C(Nc1ccc(F)cc1)N1CC(=O)N2[C@H](C1)[C@H](c1ccc(C#Cc3ccccc3)cc1)[C@@H]2CO | · | · | · | · | · | -2
